DAX1 inh-1 – DAX1 (NR0B1) inhibitors, primary screen, cell-based, HEK293, Gal4-DAX1, luciferase luminescence; inhibition, % at 6.75 µM; HEK293 Gal4-DAX1 luciferase reporter; Nuclear receptor subfamily 0 group B member 1 (Homo sapiens), P51843; 340,000 tested, 0.99% active;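 active = inhibition above the mean over all tested compounds plus 3 SD, cut at about 4.2% in these data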;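 also: 0% = DAX1-transfected cells with DMSO and 100% = empty-vector control cells with DMSO; inhibition shows as a rise in luminescence from relieved DAX1 repression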
Target sequence (P51843 207-470 limits assumed): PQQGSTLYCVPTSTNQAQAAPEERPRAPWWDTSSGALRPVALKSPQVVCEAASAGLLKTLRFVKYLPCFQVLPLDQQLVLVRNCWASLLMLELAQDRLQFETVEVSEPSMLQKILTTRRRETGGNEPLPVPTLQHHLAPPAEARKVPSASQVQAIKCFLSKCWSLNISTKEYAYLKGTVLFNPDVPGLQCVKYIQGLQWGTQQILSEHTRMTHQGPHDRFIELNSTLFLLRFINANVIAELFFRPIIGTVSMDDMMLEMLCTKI
hgDAF12 agonist – H. glycines DAF-12 receptor agonists, primary screen, cell-based, luminescence, HEK293, GAL4 fusion, UAS-luciferase. activation, % at 6.8 µM. AID 687014, 2013. 370,000 tested, 1.8% active. HEK293 GAL4-hgDAF12 UAS-luciferase reporter, agonist luminescence; normalized to butyrate control;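 active = activation above a cutoff set at the mean of all screened compounds plus 3 SD, cut at about 10% in these data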;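 also: 0% = DMSO wells and 100% = sodium butyrate wells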
ssDAF-12 act – S. stercoralis DAF-12 nuclear receptor activators, primary screen, cell-based, luminescence, HEK293, GRIP1 co-expression, lit1-tk-luc | Nuclear hormone receptor DAF-12 (Strongyloides stercoralis) | HEK293 ssDAF-12/GRIP1 lit1-tk-luc reporter; % of 3 µM dafachronic acid response | activation, % at 6.8 µM | 370,000 tested, 1% active | AID 652126, 2013;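 active = activation above the mean over all tested compounds plus 3 SD, cut at about 0.9% in these data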;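 also: 0% = DMSO-only wells and 100% = 3 µM delta7-dafachronic acid wells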
hcDAF12 agonist – H. contortus DAF-12 nuclear receptor activators, primary screen, cell-based, luminescence, HEK293, lit1-tk-luc reporter. HEK293 hcDAF-12 lit1-tk-luc reporter; 0% DMSO, 100% Δ7-dafachronic acid. 370,000 tested, 1.4% active. activation, % at 6.8 µM;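 active = activation above the mean of all tested compounds plus 3 SD, cut at about 5.5% in these data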;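 also: 100% = response to 3 µM Δ7-dafachronic acid high control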
DAX1 inh-2 – DAX1 (NR0B1) inhibitors on StAR promoter, primary screen, cell-based, luminescence, SF-1 (NR5A1), full-length DAX-1; HEK293T StAR-luciferase reporter, SF-1/DAX-1 repression relief; inhibition, % at 6.8 µM; 370,000 tested, 1.1% active; AID 652010, 2013;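 active = inhibition above the mean over all tested compounds plus 3 SD, cut at about 3.6% in these data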;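 also: 0% = DAX-1 cells with DMSO and 100% = cells lacking DAX-1 with DMSO; higher inhibition means more luminescence from relief of DAX-1 repression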
* = called active by the depositor; · = no result given. Most compounds without a hit are left out; they make up all but 4.1% or so of the library.

SMILES | DAX1 inh-1 | hgDAF12 agonist | ssDAF-12 act | hcDAF12 agonist | DAX1 inh-2
CCCCN(C(C)=O)c1c(CC)nc2ccc(C(=O)NCc3cccs3)cn12 | · | 2.8 | -0.7 | -2.5 | 0.6
COc1cccc(C(=O)OCC(=O)Nc2nnc(-c3ccccc3)o2)c1 | 5.3* | 3.5 | -0.7 | 0.8 | 1.4
Fc1ccc(-c2nc3ccc(Cl)cn3c2Cc2ccccc2)cc1 | 0.4 | 6.1 | -0.9 | -0.1 | 1.0
COc1ccc(CCC(=O)NNC(=O)c2cc(Cl)ccc2OC)cc1 | -0.3 | -1.2 | -0.7 | 1.4 | -0.2
COCCNC(=O)c1cc2c(s1)-c1ccc(Cl)cc1SC2 | 5.0* | 12.8* | 0.7 | 0.7 | 2.2
O=c1c2cc(Cl)ccc2nc(-c2ccccc2)n1O | -0.3 | 1.7 | -1.3 | -0.6 | -0.1
O=C(NC(=S)NNC(=O)[C@H]1C[C@@H]1c1ccccc1)c1cccc(F)c1 | -0.7 | -0.3 | 1.4* | 0.9 | 0.7
O=C(c1ccc([N+](=O)[O-])o1)N1CCc2ccccc21 | 0.9 | -1.2 | -0.2 | -0.1 | -0.9
O=C(Nc1ccc2c(c1)OCCO2)c1ccc(Br)o1 | 0.6 | 12.4* | 0.1 | 4.1 | 2.4
O=C(C1=C(O)C(=O)N(CC2CCCO2)C1c1ccccc1[N+](=O)[O-])c1ccco1 (centres undefined) | 0.7 | 1.0 | 1.2* | 5.3 | 0.0
CCC(C)CCN1C(Nc2ccccc2)=NC[C@@H]1CC(C)C (some centres undefined) | 4.8* | 2.5 | -0.7 | -0.5 | 0.1
C/C(=N\NC(=O)c1c[nH]c2ccccc12)c1ccco1 | 0.4 | 4.4 | 0.2 | 5.9* | 2.0
O=C(Nc1ccc(F)cc1)C1CC2CCC1C2 (centres undefined) | 0.3 | 2.1 | -0.6 | -1.7 | 0.2
CCCCCCNC(=O)CC(NS(=O)(=O)c1ccc(OC)cc1)C(C)C (centres undefined) | -0.5 | -2.5 | -1.1 | -2.7 | 0.2
Cn1c(SCc2cccc(F)c2)nnc1-c1ccccn1 | 5.2* | 3.7 | -1.0 | 0.1 | 0.6
NC(=O)C1CCN(CC(O)COc2ccc(-c3ccccc3)cc2)CC1 (centres undefined) | 5.6* | -4.1 | -0.3 | -1.6 | 0.5
C=CCN(CC#Cc1ccccc1)CC=C | · | -1.3 | -0.9 | 2.1 | 0.9
Cc1ccc(CNC(=O)C2CCC(=O)N(Cc3cccc(F)c3)C2)s1 (centres undefined) | 0.6 | 3.1 | -1.2 | 1.8 | 0.0
CCc1ccc(C(=O)C[n+]2cccc3cc(OC)ccc32)cc1 | -2.3 | -2.1 | -1.4 | -2.5 | -1.0
COc1ccc(CNC(=O)C(=O)c2cn(CC(=O)N3CCOCC3)c3ccccc23)cc1 | 1.3 | 0.8 | -0.2 | -0.6 | 0.1
COc1cccc(NC(=O)c2ccccc2Br)c1 | 2.3 | 11.3* | -0.7 | 1.0 | 1.0
COC(=O)[C@]12C[C@H](CC(=O)N3CCN(C(=O)C4CC4)CC3)C(=O)N(CCC3=CCCCC3)C1=C[C@H](C(C)(C)C)O[C@@H]2C | · | -0.4 | -0.9 | 0.2 | 0.4
CSc1nc(N)nc(C2CC2)n1 | 4.8* | -1.3 | -1.1 | 1.0 | -0.2
Cc1cccc(C(=O)OCC(=O)N2CCc3ccccc3C2)c1O | -0.3 | 2.0 | -0.5 | 0.8 | -0.5
CC1CCc2c(sc(NC(=O)c3nc4ncccn4n3)c2C#N)C1 (centres undefined) | 4.4* | 3.7 | -1.3 | -2.4 | -0.1
SMILES | DAX1 inh-1 | hgDAF12 agonist | ssDAF-12 act | hcDAF12 agonist | DAX1 inh-2
Cn1nnc2cc(C(=O)Nc3ccccc3)ccc21 | 1.6 | 10.8* | 0.9* | 1.8 | 1.6
Cc1cc(NC(=O)CSc2nc3c(C)cccc3cc2C#N)no1 | 0.3 | 0.1 | -0.4 | -0.6 | 0.5
O=C(Nc1ccc(NC(=O)c2ccccc2O)cc1)Nc1ccc(F)cc1F | 0.0 | -0.4 | 1.6* | -0.6 | 0.1
CCCC(=O)Nc1ccc(NC(=O)c2ccco2)c(OC)c1 | 1.3 | 5.8 | -0.4 | 1.9 | 3.7*
COC(=O)c1ccc2nc(-c3ccco3)c(Cc3ccccc3C(F)(F)F)n2c1 | · | -4.8 | -1.3 | -0.7 | -1.2
COc1ccc([N+](=O)[O-])cc1NC(=O)CSCc1ccccc1C | -0.9 | 1.6 | -1.4 | -0.9 | -0.5
CC1CCCC(NC(=O)CSc2ncccc2C(=O)O)C1C (centres undefined) | 0.8 | -1.8 | 1.2* | 1.8 | -0.1
Cn1c(SCc2ccccc2)nnc1-c1ccco1 | 0.5 | 12.7* | -0.6 | -1.1 | 0.4
O=C(Nc1ccc(Cl)c(Cl)c1)Nc1ccccc1C(=O)O | -1.9 | 1.8 | -0.1 | 4.3 | 4.1*
O=C(/C=C/c1ccccc1)Nc1cccc(C(=O)NC2CC2)c1 | 1.2 | 8.7 | -0.5 | 1.4 | 3.8*
Cc1ccccc1CN[C@@H]1CC[C@@]23CCCN2C(=O)CCC[C@H]3C1 | · | -2.7 | -1.1 | 0.5 | ·
Cc1sc(NC(=O)c2ccc(F)cc2)c(CN2CCCCCC2)c1C | 0.2 | 10.8* | 0.4 | 4.5 | 2.2
O=C1c2ccccc2C(=O)N1CCC#C/C=C1\c2ccccc2C(=O)N1c1ccccc1 | 1.2 | -0.9 | 0.0 | -0.5 | -1.8
COC(=O)[C@]12C[C@H](CC(=O)N3CCSCC3)C(=O)N(Cc3ccccc3)C1=C[C@H](C(C)(C)C)O[C@@H]2C | · | -0.3 | -0.6 | -0.5 | 0.0
CCOc1ccc2nc(NC(=O)CSc3ccc(Cl)cc3)sc2c1 | -0.3 | 4.2 | -0.7 | -0.1 | 0.3
CC(=O)c1ccc(NC(=O)COC(=O)CCC(=O)c2cccs2)cc1 | -1.1 | -1.4 | -1.7 | 0.9 | -0.1
CCCCNC(=O)C1CCN(Cc2ccc(OCc3ccccc3)cc2)CC1 | 0.2 | 10.7* | -0.1 | -0.5 | -0.2
COc1ccc(/C=C/CN2CCN(Cc3cccc(OC)c3)C(CCO)C2)cc1 (centres undefined) | 4.2* | 1.1 | -1.7 | 0.6 | -0.6
CC(C)N1CCCCC(NC(=O)c2cccs2)C1=O (centres undefined) | · | 1.8 | -0.9 | -0.2 | -0.3

Screening data from PubChem BioAssay.
